# Results taken from PubChem BioAssay AID602252 (Broad Institute, 2012).
# Screen size: about 300,000 compounds; about 2,700 (0.9%) were called active. The full list was thinned out, with actives kept by preference. A number with no mark means an inactive call.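 The calls were made as follows: active = mean inhibition of at least 30% with at least half of replicates also reaching 30%; inconclusive = no clear call, values can overlap the other calls; inactive = the rest.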
# Target: Golgi-associated PDZ and coiled-coil motif-containing protein (Homo sapiens) (UniProt Q9HD26)
# Assay: blockade of CAL PDZ-reporter peptide interaction – biochemical, fluorescence polarization, untagged CAL PDZ, HTS, primary screen (AID 602252);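 also: 0% = DMSO neutral control and 100% = excess unlabeled competitor peptide PRC23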
# Conditions: purified CAL PDZ, TMR-peptide fluorescence polarization, 1 h; at 24.9 µM; hits give high values
row,SMILES,inhibition
1,O=C(Nc1nnc(COc2ccccc2)s1)Nc1ccccc1F,1.97%
2,COc1cc(N=Cc2c(O)c3ccccc3oc2=O)c(OC)cc1Cl,36.3% (active)
3,COc1cc2c(cc1OC)C(Cc1cc(OC)c(OC)cc1[N+](=O)[O-])=NCC2,-3.58%
4,COc1cccc(C=CC(=O)C=CC=Cc2ccccc2)c1,0.692%
5,CN(C(=O)c1ccno1)c1nnc(-c2cccnc2)s1,79.5% (active)
6,O=C1OCC2=C1C(c1ccc(Cl)cc1)c1cc3c(cc1O2)OCO3 (configuration not stated),7.51%
7,Cc1cccn2c(=O)c(/C=C(\C#N)S(=O)(=O)c3ccc(Cl)cc3)c(N3CCC(C(N)=O)CC3)nc12,3.73%
8,N#CCCN1CCN(S(=O)(=O)c2ccc(S(=O)(=O)N3CCCC3)cc2)CC1,2.13%
9,O=C(CCc1ccccc1)Nc1nn[nH]n1,-4.68%
10,Cc1ccc(S(=O)(=O)N2C[C@@H]3CCCC[C@@H]3[C@@H](C)[C@H]2c2cn(Cc3ccccc3)c3ccc(F)cc23)cc1,-5.03%
11,CCOc1ccc(NC(=O)C2CC(=O)N=C(N)S2)cc1 (configuration not stated),-0.069%
12,O=C(O)c1cnn2c(C(F)(F)F)cc(-c3ccccc3)nc12,0.025%
13,O=C(CNC(=O)c1ccccc1F)c1ccc(Br)cc1,57.3% (active)
14,CC(=NNC(=S)N1CCCCCC1)c1ccccn1,-1.44%
15,O=C(O)CN(Cc1ccco1)S(=O)(=O)c1ccc(F)cc1,41.2% (active)
16,CSCC(NS(=O)(=O)c1ccc(C)cc1)C(=O)O (configuration not stated),2.04%
17,O=C(N[C@@H]1C/C=C\C[C@@H](CC(=O)N(CCO)Cc2ccccc2)C(=O)N[C@H](Cc2ccccc2)COC1=O)OCC1c2ccccc2-c2ccccc21,14.1%
18,CSCCC(NS(=O)(=O)c1ccc(C)cc1)C(=O)N1CCCC1 (configuration not stated),68.8% (active)
19,Cc1ccc(-c2cc(C(=O)N3CCc4ccccc4C3)no2)cc1,1.04%
20,Cn1c(CCN2CCCC2)nc2cc(NS(=O)(=O)c3ccccc3)ccc21,-2.75%
21,Cc1ccc(S(=O)(=O)CCC(=O)OCC(=O)N(C)Cc2ccccc2)cc1,-0.906%
22,Cc1nc2ccc(NC(=O)c3cccc(S(=O)(=O)N4CCOCC4)c3)cc2s1,-4.38%

row,SMILES,inhibition
1,C=CC[C@@H](CC(=O)N[C@H](CO)Cc1ccccc1)C(=O)N[C@H](C)COC(=O)[C@@H](CC=C)Cc1ccc(F)cc1,4.91%
2,Cc1cc(O)ccc1-c1cnc2ccccc2n1,-0.904%
3,O=Cc1ccc(Oc2cccc(C(F)(F)F)c2)nc1,2.04%
4,O=C(Nc1nnc(-c2ccccc2)o1)c1cccc(S(=O)(=O)N2CCOCC2)c1,7.28%
5,Cc1cccc(NC(=S)N2CCC(C(=O)c3ccc(F)cc3)CC2)c1,-2.74%
6,CC(=O)c1cccc(-c2ccc(CN3C(CC(C)C)C(=O)N(Cc4cn(CC5CCCCC5)nn4)CCS3(=O)=O)cc2)c1 (configuration not stated),-1.77%
7,CN(Cc1nc2ccc(F)cc2[nH]1)Cc1nc(CC2CC2)no1,-5.2%
8,CCN1CCN(CCNC(=O)c2ccc3c(c2)NC(=O)/C(=C\c2ccc(OC)c(OC)c2)S3)CC1,55.5% (active)
9,CC1(C)CCSC(/C=C/c2ccccc2)=N1,76.1% (active)
10,COc1ccccc1NC(=O)COC(=O)CNC(=O)C1CCCCC1,-1.86%
11,CSCCC(NS(=O)(=O)c1ccc(C)cc1)C(=O)N(C)CC(=O)Nc1ccccc1Br (configuration not stated),0.255%
12,COc1ccc(C(CNC(=O)c2cccc(S(=O)(=O)Nc3ccc(Br)cc3)c2)N(C)C)cc1 (configuration not stated),-3.75%
13,COc1ccc(-c2nc3cc(C)ccn3c2NC2CCCCC2)cc1SC1CCCCC1,-0.092%
14,COc1ccc(N2CCN(C(CNS(=O)(=O)c3ccc(C)cc3)c3ccccc3)CC2)cc1 (configuration not stated),-2.12%
15,C/C(=C\c1ccco1)CN1CCC(N2CCC(C(=O)N3CCOCC3)CC2)CC1,5.25%
16,Cc1cccc(NC(=O)/C(=C\c2ccco2)NC(=O)c2ccccc2)c1,79.4% (active)
17,CCOc1ccc(S(=O)(=O)Nc2nc3cc(OC)ccc3s2)cc1,1.2%
18,CCCN(CC(=O)NC(=O)NC1CCCCC1)CC(=O)Nc1cc(Cl)ccc1Cl,-3.68%
19,O=C1[C@@H](c2ccccc2)[C@@H](c2ccccc2)N1c1cccnc1,-3.46%
20,Cc1cc(C)cc(C(=O)NCC(=O)OCC(=O)N2CCCCC2)c1,-4.99%
21,Cc1ccccc1NC(=O)CCOc1ccccc1,-3.86%
22,CCOC(=O)c1ccccc1OC(=O)Oc1ccccc1C(=O)OCC,1.49%

row,SMILES,inhibition
1,O=C(Nc1ccccc1)Oc1cccc2cccnc12,-4.21%
2,CC(=O)Nc1ccc(C(=O)Nc2cc(S(=O)(=O)N3CCOCC3)ccc2N2CCOCC2)cc1,-4.08%
3,C=CCNc1cnn(-c2ccc(C)cc2)c(=O)c1Cl,82% (active)
4,CC1(c2ccc3ccccc3c2)NC(=O)NC1=O (configuration not stated),-8.76%
5,CCN1CCC(O)(/C=C/c2ccc(C)cc2)C(C(=O)/C=C/c2ccc(C)cc2)C1 (configuration not stated),8.48%
6,CCC(=O)Nc1ccc2c(c1)nc(CCN1CCN(c3ccccn3)CC1)n2C,-15.1%
7,CC1(C)C(=O)CCC2(C)C1=CCC1C2C(=O)CC2(C)C1CCC2(O)C(=O)CO (configuration not stated),-4.84%
8,CCc1cccc(C)c1NC(=O)COC(=O)Cc1ccsc1,5.55%
9,O=C(Cn1cnc2c(OCc3ccccc3)ncnc21)NCc1nc2ccccc2[nH]1,9.79%
10,CCc1ccccc1NC(=O)c1ccc2c(c1)CCN2S(C)(=O)=O,40% (active)
11,NC(=O)C1(Nc2ccc([N+](=O)[O-])cc2)CCCC1,-0.108%
12,CCOc1ccc(C(=O)Nc2ccc(S(=O)(=O)Nc3cc(C)on3)cc2)cc1,-5.22%
13,CCOc1ccc(N/C(N)=N/c2nc(C)c(C)c(=O)[nH]2)cc1,42% (active)
14,COc1cccc(OCc2cc(C(=O)N3CCN(C(=O)c4ccco4)CC3)no2)c1,139% (active)
15,NS(=O)(=O)c1ccc(CCNC(=O)c2ccc(Cl)c(S(=O)(=O)N3CCCCCC3)c2)cc1,-16.5%
16,COc1ccc(CN2C(CC(=O)Nc3cccnc3)c3ccc(C(F)(F)F)cc3S2(=O)=O)cc1 (configuration not stated),-6.01%
17,CC(=O)N1CCN(C(=O)C2(NC(=O)Nc3ccc(C)cc3)CCCCC2)CC1,48% (active)
18,Cc1cccc(OCC(O)CN2CCN(S(=O)(=O)c3ccc(C)cc3C)CC2)c1 (configuration not stated),1.68%
19,O=C(O)c1ccc(NN=CC2=C(N3CCOCC3)/C(=C/c3ccccc3)CC2)cc1,-3.09%
20,O=C(COC(=O)COc1cccc(F)c1)NCC1CCCCC1,-0.678%
21,Cc1ccc(S(=O)Cc2ccc(C(=O)N3CCN(C4CCCCC4)CC3)o2)cc1 (configuration not stated),-1.71%
22,COc1ccc(C)cc1NC(=O)Nc1ccccc1SC,-2.98%

row,SMILES,inhibition
1,CN(C)CCNC(=O)c1ccc(Cl)c2cc3ccccc3nc12,-3.6%
2,O=C(Cn1c(-c2cscn2)nc2ccccc21)Nc1ccc(Cl)cc1,-17.7%
3,COc1ccc2[nH]c3c(c2c1)CCN1C(=O)C(CC(=O)NCCc2ccccn2)C[C@H](C(=O)N2CCOCC2)[C@@]31C (some centres not stated),-8.9%
4,Cc1ccc(S(=O)(=O)N(C)c2ccc(OCC(=O)NC3=NCCS3)cc2)cc1,-1.61%
5,O=C(O)c1ccc(/C=N/NC(=S)NCc2ccccc2)cc1,-1.3%
6,Cc1cnc(NC(=O)c2ccc(Cl)nc2)s1,5.61%
7,O=C(C[C@H]1C/C=C\C[C@@H](NC(=O)OCC2c3ccccc3-c3ccccc32)C(=O)O[C@@H](c2ccccc2)CNC1=O)N[C@H](CO)Cc1ccccc1,3.89%
8,CN(C(=O)c1cccc(NC(=O)Cc2ccc(NC(=O)C3CCN(C(=O)C4CCCCC4)CC3)cc2)c1)C1CCC1,-2.99%
9,O=C(c1ccc(N2CCOCC2)c([N+](=O)[O-])c1)N1CCN(c2ccccc2F)CC1,-2.67%
10,COc1ccccc1-c1nnc2n1N=C(c1ccc(OC(F)F)c(OCC3CC3)c1)CS2,-1.27%
11,O=C(CSc1cccc[n+]1[O-])c1ccc(Cl)cc1,51.8% (active)
12,O=C(CCc1ccc(S(=O)(=O)N2CCOCC2)cc1)NN=C1CCCCCCC1,-3.33%
13,Oc1ccc(-c2nc3ccccc3nc2-c2ccc(O)cc2O)c(O)c1,89% (active)
14,Oc1ccc(/C=N/Nc2nc(-c3ccccc3F)nc3ccccc23)c(O)c1,4.73%
15,O=C(Nc1nnc(SCc2ccccc2Cl)s1)c1cccc([N+](=O)[O-])c1,-3.54%
16,CC(=O)Nc1ccc(S(=O)(=O)Nc2ccc(N3CCCCC3)cc2)cc1,-0.222%
17,CCCCN(CC(=O)Nc1cccc(S(=O)(=O)N2CCCC2)c1)Cc1nc2ccccc2c(=O)[nH]1,-3.98%
18,COc1ccc(-c2oc3ncn(Cc4ccco4)c(=N)c3c2-c2ccc(OC)cc2)cc1,36.1% (active)
19,CN(C(=O)CSc1nnc(Nc2ccccc2)s1)C1CCS(=O)(=O)C1 (configuration not stated),-5.88%
20,COc1ccc2c(c1)[C@H]1[C@H](CO2)[C@H](c2ccccc2)[C@]2(C)C(=O)Nc3cc(F)c(F)cc3C(=O)N12,-3.04%
21,Cc1cccc(C)c1NC(=O)CNC(=O)C1CCCC1,-2.92%
